# PubChem BioAssay AID504454 (NMMLSC, 2011)
# About 1,400 (0.41%) of roughly 340,000 compounds were called active. The sample as a whole holds a higher share of actives than the screen did. Values without a mark were called inactive.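 The calls were made as follows: active = response above a set limit, near 3 SD of response in nonfluorescent compounds (cut at about 42% in these data); inactive = the rest.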
# Molecular target: Beta-2 adrenergic receptor (Homo sapiens) (UniProt P07550)
# Assay: agonist-induced loss of surface beta2AR – cell-based, FAP fluorogen, flow cytometry, primary screen (AID 504454)
# Details: Am2.2-beta2AR cells, FAP receptor internalization, hits give high values, concentration not given here
# Chain of Beta-2 adrenergic receptor (Homo sapiens) (P07550 whole entry, looked up): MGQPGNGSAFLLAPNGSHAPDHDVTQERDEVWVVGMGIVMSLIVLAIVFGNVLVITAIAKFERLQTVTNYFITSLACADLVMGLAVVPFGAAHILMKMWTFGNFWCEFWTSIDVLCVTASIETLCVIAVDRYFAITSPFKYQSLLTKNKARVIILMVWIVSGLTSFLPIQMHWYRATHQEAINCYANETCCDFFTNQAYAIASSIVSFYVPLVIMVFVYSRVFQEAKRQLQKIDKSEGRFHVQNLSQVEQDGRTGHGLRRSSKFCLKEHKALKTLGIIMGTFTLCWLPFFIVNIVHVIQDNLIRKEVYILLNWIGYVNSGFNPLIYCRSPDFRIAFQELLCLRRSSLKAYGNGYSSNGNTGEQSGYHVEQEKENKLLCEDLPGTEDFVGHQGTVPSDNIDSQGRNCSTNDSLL
row,SMILES,response
1,Cc1ccc2c(c1)C1CN(C)CCC1N2C(=O)Cn1nnc(-c2ccccc2F)n1 (stereo not given),3.52%
2,O=C1NC(=O)C(CCc2ccccn2)(Cc2cccc(Cl)c2Cl)C(=O)N1c1ccc(Br)cc1 (stereo not given),51.1% (active)
3,C[C@]12CCC3C(CC[C@H]4[C@H](O)[C@H](O)CC[C@]34C)C1CCC2=O (stereo not given in full),0.88%
4,Cc1c(Oc2cc(NN3CCCCC3)c([N+](=O)[O-])cc2[N+](=O)[O-])cccc1[N+](=O)[O-],-2.15%
5,CN1CCC[C@@H]1CCO[C@](C)(c1ccccc1)c1ccc(Cl)cc1,7.46%
6,O=C(N/N=C/c1c(O)n(Cc2ccccc2)c(=O)[nH]c1=O)c1ccccc1,-4.99%
7,CCc1ccc(OCC(=O)N2CCN(CC(=O)Nc3ccccc3Cl)CC2)cc1,1.84%
8,COc1ccc(N2C(=O)/C(=C/c3ccco3)C(=O)NC2=S)cc1,11.6%
9,O=C(N/N=C/c1c(O)n(C2CC2)c(=S)[nH]c1=O)c1ccccc1Cl,-2.3%
10,CCN(N=Nc1nonc1OC)c1nonc1OC,-1.92%
11,COc1ccc(C(=O)CC2C(=O)N(C)C(=O)N(C)C2=O)cc1,8.45%
12,Cc1ccc(N2C(=O)NC(=O)C(CCc3ccncc3)(Cc3cccc(Cl)c3Cl)C2=O)cc1 (stereo not given),-11.4%
13,CCCC(C)n1[nH]c(=O)c2c1NC(=O)CSC2c1ccc(OC)c(OC)c1 (stereo not given),-2.18%
14,O=C1NC(=O)N(Cc2ccco2)C(=O)/C1=C\c1ccc(-c2ccc(F)cc2)o1,47.3% (active)
15,O=C(N/N=C/c1c(O)n(C2CC2)c(=S)[nH]c1=O)c1ccccc1,88.2% (active)
16,CCC(=O)CC(c1ccc([N+](=O)[O-])cc1)c1c(O)c2ccccc2oc1=O (stereo not given),8.6%
17,CCC(=O)c1ccc(OCC(=O)N2CCN(CC(=O)Nc3ccc(C)cc3)CC2)cc1,80.6% (active)
18,NC(=O)Nc1cccc(C(F)(F)F)c1,-1.13%
19,Cc1ccc(C(C)C)c(OCC(=O)N2CCN(CC(=O)N3CCOCC3)CC2)c1,1.49%
20,O=C1NC(=O)N(CCc2ccc(F)cc2)C(=O)/C1=C/C=C/c1ccccc1,18.2%
